Reference: PubChem BioAssay (Tox21)
Several values for one entry are separate records, joined by “and”; a condition that tells them apart may be missing. Equal values may be shown once. Inconclusive results are not listed. Where a structure was tested more than once in an assay, its records may differ in their call. Activity calls are given as the source filed them. Unless noted, the call rests on the fitted dose curve; in most records, active means well fitted curve in the direction sought with a large enough effect in the repeat runs; inconclusive means weak or mixed curves; inactive means no such curve, though single readings can be large; an effect the other way counts as inactive or inconclusive.

Assays:
[1] = qHTS assay to identify aromatase inhibitors - cell viability counter screen (AID 743084);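 further: cells stimulated with testosterone during compound exposure; nearly all actives have a fitted effect of over 55% in size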
[2] = target: Aryl hydrocarbon receptor (Homo sapiens) (UniProt P35869); assay: qHTS assay to identify small molecule that activate the aryl hydrocarbon receptor (AhR) signaling pathway (AID 743085); further: nearly all actives have a fitted effect of over 15% in size; further: potency means the concentration at half of the fitted maximal effect;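 on activation: HG2L7.5c1 human HepG2 liver cells with stably integrated DRE-driven firefly reporter; series mostly up to about 70 µM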
Sequence of Aryl hydrocarbon receptor (Homo sapiens) (P35869 whole entry, looked up): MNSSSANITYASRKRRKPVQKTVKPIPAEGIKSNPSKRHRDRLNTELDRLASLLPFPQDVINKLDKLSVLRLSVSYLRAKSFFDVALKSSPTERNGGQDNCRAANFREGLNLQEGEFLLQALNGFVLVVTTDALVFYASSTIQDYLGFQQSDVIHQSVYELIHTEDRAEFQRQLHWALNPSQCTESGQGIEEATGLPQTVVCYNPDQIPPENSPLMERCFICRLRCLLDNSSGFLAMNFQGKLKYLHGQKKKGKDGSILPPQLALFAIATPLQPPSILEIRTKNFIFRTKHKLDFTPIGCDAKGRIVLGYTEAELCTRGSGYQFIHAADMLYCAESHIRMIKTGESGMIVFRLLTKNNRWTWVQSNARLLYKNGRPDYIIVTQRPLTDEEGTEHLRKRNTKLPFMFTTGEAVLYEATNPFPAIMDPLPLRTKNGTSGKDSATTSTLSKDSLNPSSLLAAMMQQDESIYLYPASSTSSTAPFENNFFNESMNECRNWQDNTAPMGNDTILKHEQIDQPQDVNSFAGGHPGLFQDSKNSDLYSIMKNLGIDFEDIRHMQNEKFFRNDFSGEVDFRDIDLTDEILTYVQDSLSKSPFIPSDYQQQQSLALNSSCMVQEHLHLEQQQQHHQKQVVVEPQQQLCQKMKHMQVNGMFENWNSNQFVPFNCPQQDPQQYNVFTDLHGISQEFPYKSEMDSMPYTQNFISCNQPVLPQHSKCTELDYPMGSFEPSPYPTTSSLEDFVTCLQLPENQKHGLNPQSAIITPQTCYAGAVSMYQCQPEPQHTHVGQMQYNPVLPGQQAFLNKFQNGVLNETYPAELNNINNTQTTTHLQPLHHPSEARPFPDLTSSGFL
Summary of the method: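 24 h compound exposure, 37C, HepG2-derived HG2L7.5c1 cells with DRE-responsive luciferase. Readouts: fluorescence viability, then luminescence at room temperature after 30 min.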

[3] = qHTS assay to identify small molecule that activate the aryl hydrocarbon receptor (AhR) signaling pathway - cell viability counter screen (AID 743086); further: nearly all actives have a fitted effect of over 45% in size; further: potency means the concentration at half of the fitted maximal effect
Summary of the method: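 Cytotoxicity counter screen: CellTiter-Fluor signal (30 min, 37 C) in 4000 HepG2 cells/well carrying the DRE-luciferase reporter, following 24 h compound exposure at 37 C.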

[4] = target: Peroxisome proliferator-activated receptor gamma (Homo sapiens) (UniProt P37231); assay: qHTS assay to identify small molecule agonists of the peroxisome proliferator-activated receptor gamma (PPARg) signaling pathway (AID 743094; active means well fitted activation curve with a large enough effect in the signal ratio in the repeat runs, not every such curve was filed as active; the % refers to the signal ratio)
Sequence of Peroxisome proliferator-activated receptor gamma (Homo sapiens) (P37231 whole entry, looked up): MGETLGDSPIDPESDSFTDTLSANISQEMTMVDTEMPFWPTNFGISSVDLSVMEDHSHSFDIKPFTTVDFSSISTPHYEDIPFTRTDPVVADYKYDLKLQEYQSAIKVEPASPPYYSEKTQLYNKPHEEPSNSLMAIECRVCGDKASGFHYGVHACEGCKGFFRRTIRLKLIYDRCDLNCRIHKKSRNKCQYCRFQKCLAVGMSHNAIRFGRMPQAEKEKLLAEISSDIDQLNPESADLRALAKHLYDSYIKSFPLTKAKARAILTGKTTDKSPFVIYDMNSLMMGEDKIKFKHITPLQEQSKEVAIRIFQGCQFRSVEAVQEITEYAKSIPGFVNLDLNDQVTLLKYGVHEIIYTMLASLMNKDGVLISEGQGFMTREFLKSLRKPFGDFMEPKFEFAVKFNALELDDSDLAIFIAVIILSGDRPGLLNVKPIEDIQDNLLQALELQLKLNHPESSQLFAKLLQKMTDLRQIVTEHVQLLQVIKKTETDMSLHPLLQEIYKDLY
Summary of the method: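 Beta-lactamase FRET fluorescence was the read-out after a 1 h room-temperature substrate step, following 17 h compound treatment at 37C of HEK293H cells expressing a UAS-driven bla reporter responsive to PPARg.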

[5] = target: Peroxisome proliferator-activated receptor gamma (Homo sapiens) (UniProt P37231); assay: qHTS assay to identify small molecule antagonists of the peroxisome proliferator-activated receptor gamma (PPARg) signaling pathway (AID 743191; calls by dose curve; further: series mostly up to about 63 µM; nearly all actives have a fitted effect of over 30% in size)
Summary of the method: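 Beta-lactamase reporter under UAS control in HEK293H PPARg-bla cells; compound treatment 17 h at 37C. Read-out: fluorescence intensity after 1 h room-temperature incubation with LiveBLAzer B/G FRET substrate.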

[6] = qHTS assay to identify small molecule antagonists of the peroxisome proliferator-activated receptor gamma (PPARg) signaling pathway - cell viability counter screen (AID 743194); settings: Potency: co-treated with 50 nM rosiglitazone unless noted; further: nearly all actives have a fitted effect of over 55% in size
Summary of the method: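 Viability was measured as CellTiter-Glo luminescence in GeneBLAzer PPARg UAS-bla HEK293H cells. These cells had been exposed 17 h at 37 C to compounds together with rosiglitazone at 50 nM final, with the beta-lactamase readout taken in the same wells.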

[7] = qHTS assay for small molecule agonists of the antioxidant response element (ARE) signaling pathway - cell viability counter screen (AID 743203; calls by dose curve; further: nearly all actives have a fitted effect of over 55% in size)
Summary of the method: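 HepG2 cells carrying ARE-driven beta-lactamase; 2,000 cells/well; 5 hrs plating; compound pinned from DMSO; 16 hrs 37C/5% CO2; CellTiter-Glo added; 30 min RT; luminescence.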

[8] = qHTS assay for small molecule activators of the heat shock response signaling pathway - cell viability counter screen (AID 743209); further: nearly all actives have a fitted effect of over 50% in size
Summary of the method: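 Luminescence from CellTiter-Glo, added after the beta-lactamase FRET read, gave the viability signal. Cells were HSE-bla HeLa treated with DMSO-dissolved compounds for 5 h at 37 C following overnight plating.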

[9] = qHTS assay for small molecule agonists of the antioxidant response element (ARE) signaling pathway (AID 743202; active means well fitted activation curve with a large enough effect in the signal ratio in the repeat runs, not every such curve was filed as active; the % refers to the signal ratio; further: potency means the concentration at half of the fitted maximal effect)
Summary of the method: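 An ARE-responsive beta-lactamase gene stably integrated in HepG2 cells serves as reporter. After 5 h plating and 16 h compound incubation at 37 C, fluorescence of the B/G FRET substrate was measured.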

[10] = qHTS assay for small molecule activators of the heat shock response signaling pathway (AID 743210; active means well fitted activation curve with a large enough effect in the signal ratio in the repeat runs, with a control signal flat, not every such curve was filed as active; the % refers to the signal ratio;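 further: HeLa cells with beta-lactamase reporter driven by heat shock elements; series mostly up to about 63 µM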)
Summary of the method: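 In HSE-bla HeLa cells, 5 h compound incubation (37 C) precedes addition of LiveBLAzer B/G substrate; after 2.5 h at room temperature, fluorescence intensity indicates reporter induction.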

Measured: Potency

Cn1c(-c2ccccc2)cc(-c2ccccc2)[n+]1C
not listed: [9] | [10]
inactive: all other assays above

CCOP(=S)(OCC)OP(=S)(OCC)OCC
inactive: all assays above

Cc1ccc(N=CN(C)C=Nc2ccc(C)cc2C)c(C)c1
inactive and 48.8 µM (active): [2]
not listed: [6]
inactive: all other assays above

CC(C)CON=O
inactive: all assays above

CCOP(=S)(OCC)SCn1c(=O)oc2cc(Cl)ccc21
active: [2] 32.9 µM and 61.1 µM | [9] 9.69 µM
not listed: [6]
inactive: all other assays above

N#Cc1cccnc1
inactive: all assays above

N#Cc1nn(-c2c(Cl)cc(C(F)(F)F)cc2Cl)c(N)c1S(=O)C(F)(F)F (stereo not drawn)
inactive and 30.8 µM (active): [3]
not listed: [7] | [9] | [10]
inactive: all other assays above

CC(C)(C#N)N=NC(C)(C)C#N
inactive: all assays above

CC1CC(=O)O1 (stereo not drawn)
inactive: all assays above

CN(C)P(=O)(N(C)C)N(C)C
inactive: all assays above

CCCCSP(=O)(SCCCC)SCCCC
not listed: [5]
inactive: all other assays above

C[C@]12CC[C@H]3[C@@H](CCC4=CC(=O)CC[C@@H]43)[C@@H]1CC[C@@H]2O
active: [9] 34.1 µM
not listed: [5]
inactive: all other assays above

N#CCCCCC#N
inactive: all assays above

CC(C)(O)C#N
not listed: [5]
inactive: all other assays above

CCCCOCCOC(C)=O
not listed: [5]
inactive: all other assays above

CCCCOCC1CO1 (stereo not drawn)
inactive: all assays above

CCCCCCCCCCCCCl
inactive: all assays above

CCC/C=N/O
not listed: [5]
inactive: all other assays above

S=c1[nH]c2ccccc2[nH]1
active: [2] 68.6 µM
not listed: [9]
inactive: all other assays above

COP(=S)(OC)Oc1ccc(S(=O)(=O)N(C)C)cc1
not listed: [9]
inactive: all other assays above

COc1ccc(O)c(C(C)(C)C)c1
not listed: [9]
inactive: all other assays above

C[N+](C)(C)CC(=O)[O-]
not listed: [5] | [10]
inactive: all other assays above

Clc1ccc(C(Cl)(Cl)Cl)cc1
inactive: all assays above

Nc1ccc2ccccc2c1
active: [2] 20.9 µM and 27.3 µM
inactive: all other assays above
